ELG1 genotox: qHTS screen for small molecules that induce genotoxicity in human embryonic kidney (HEK293T) cells expressing luciferase-tagged ELG1. hit rate 1.3% among 330,000. AID 504466, 2011. Potency, µM (titrated, usually from 46 µM), without a hit: at the highest dose activity change, positive = activation, hits mostly activators. HEK293T ELG1-luciferase reporter, luminescence, 16 h; also: % of control where 0% means no effect; nearly all actives have a fitted effect of over 60% in size
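Genotoxicity was scored as increased ELG1-luciferase reporter signal, measured by ONE-Glo luminescence (30 min, room temperature). Compound or vehicle exposure of the HEK293T reporter cells lasted 16 hr at 37°C.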
FLuc counter: qHTS profiling assay for firefly luciferase inhibitor/activator using purifed enzyme and Km concentrations of substrates (counterscreen for miR-21 project) | hit rate 6.9% among 360,000 | AID 588342, 2011 | Luciferin 4-monooxygenase (Photinus pyralis), P08659 | purified FLuc, Km substrates, luminescence inhibition | Potency, µM (doses to about 57.5 µM), inactives show at the top dose activity change, negative = inhibition, actives largely listed as inhibitors;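 also: plate controls were vehicle for no effect and reference inhibitor for full effect; nearly all actives have a fitted effect of over 55% in size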
Target sequence (P08659 whole entry, looked up): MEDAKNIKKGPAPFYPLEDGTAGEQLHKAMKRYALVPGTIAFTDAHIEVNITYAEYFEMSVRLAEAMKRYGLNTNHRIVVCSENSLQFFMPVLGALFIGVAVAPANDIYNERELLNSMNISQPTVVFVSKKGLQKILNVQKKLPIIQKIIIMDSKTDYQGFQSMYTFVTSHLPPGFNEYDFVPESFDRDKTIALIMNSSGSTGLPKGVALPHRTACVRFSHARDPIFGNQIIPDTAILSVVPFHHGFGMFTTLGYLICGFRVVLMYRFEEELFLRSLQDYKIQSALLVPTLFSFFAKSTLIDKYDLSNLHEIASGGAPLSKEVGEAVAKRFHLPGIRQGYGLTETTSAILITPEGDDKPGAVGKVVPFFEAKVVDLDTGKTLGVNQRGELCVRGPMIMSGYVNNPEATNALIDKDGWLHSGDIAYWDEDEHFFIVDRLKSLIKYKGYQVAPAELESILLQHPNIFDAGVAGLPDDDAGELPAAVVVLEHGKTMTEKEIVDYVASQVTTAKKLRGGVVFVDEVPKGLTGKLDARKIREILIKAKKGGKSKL
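Purified P. pyralis luciferase (10nM final) with 10uM D-luciferin and 10uM ATP (Km levels) in 50mM Tris acetate pH 7.5, 10mM Mg acetate, 0.01% Tween-20, 0.05% BSA; qHTS 6-point titration, ~60 µM downward; luminescence read.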
Rab9 promoter act: qHTS Assay for Rab9 Promoter Activators; Huh7 Rab9 promoter-luciferase reporter, luminescence, 24 h; Potency, µM (doses to about 9.22 µM), for inactives: at the highest dose activation, negative = inhibition, actives largely listed as activators; hit rate 2.8% among 320,000; AID 485297, 2010; also: % of control where 0% means no effect; nearly all actives have a fitted effect of over 60% in size
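Using Huh7 cells stably transfected with Rab9 promoter–luciferase, compounds were incubated 24 h at 37 °C, 5% CO2; luciferase luminescence was read 10 min after reagent addition.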
NPC1 prom act: qHTS Assay for NPC1 Promoter Activators; hit rate 2.4% among 320,000; Huh7 NPC1 promoter luciferase reporter, 24 h; Potency, µM (highest dose often 9.22 µM), without a hit: at the top dose activation, actives largely listed as activators; also: % of control where 0% means no effect; nearly all actives have a fitted effect of over 60% in size
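Stably transfected Huh7 (NPC1 promoter→luciferase), 1500 cells/well in Opti-MEM + 10% FBS, 2 h settle, then compound 24 h at 37 °C. Luminescence after 10 min with Amplite reagent.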
SMN2 splice up: qHTS Assay for Enhancers of SMN2 Splice Variant Expression; HEK293 SMN2-luciferase splicing reporter, luminescence, 30-36 h; Potency, µM (series often up to 46.1 µM), for the others: at the highest dose activity change, positive = activation, actives largely listed as activators; hit rate 2.8% among 210,000; AID 1458, 2008; also: % of control where 0% means no effect; nearly all actives have a fitted effect of over 55% in size
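HEK293 cells carry an SMN2 […]–luciferase reporter in which exon 7 inclusion puts luciferase in frame. Cells were plated 10-12 h before compound addition, then incubated 30-36 h at 37C. ONE-Glo luminescence was read; sodium butyrate at 4.5 mM final served as control.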
Starred values were filed as active, the others as inactive; ? = inconclusive; nt = no result shown; [ ] = another dose, or the depositor's remark. Sampled rows, rich in hits. Any-hit rate of the full collection: about 7.5%. Calls follow the shape of the dose curve; as a rule, active = well fitted curve in the direction sought with a large enough effect; inconclusive = small, poorly fitted or top-dose-only effect, or another doubt; inactive = no such curve, though single readings can be large; an effect the other way counts as inactive or inconclusive. Potency is read from the fitted curve at half-maximal effect.

SMILES	ELG1 genotox	FLuc counter	Rab9 promoter act	NPC1 prom act	SMN2 splice up
CC(=O)Nc1cccc(NC(=O)Nc2ccc(C(C)=O)cc2)c1	?	11µM*	11%	24%	19%
CCc1ccc(NC(=O)C2CCN(S(=O)(=O)c3ccc4c(c3)N(C(C)=O)CCO4)CC2)cc1	-6%	-1%	-3%	-2%	nt
Oc1ccc(Cl)cc1N=Cc1sc2ccccc2c1Cl	29%	-17%	1%	2%	-17%
Cc1ccc(N2NC(C)(c3cccs3)NC2=S)cc1 (stereo not given)	?	9.5µM*	3.5µM*	4.5µM*	22%
Cc1c(C(=O)NC2CCCCC2)oc2ccc(F)cc12	?	12µM*	?	?	nt
O=C(c1ccc(F)cc1)c1ccc(-c2ccc(F)cc2)nc1	16%	?	1%[1.84 µM]	?	nt
CN=c1scc(-c2ccc(OC)cc2)n1/N=C(\C)c1cccnc1	-2%	12µM*	1%	14%	-21%
Fc1ccc(/C=N/Nc2ccccn2)cc1	?	11µM*	3.5µM*	28%	81%
CCOC(=O)c1nn(-c2ccc(F)cc2)cc1O	?	?	?	?	-17%
Cc1cc(C(=O)COc2cccc([N+](=O)[O-])c2)c(C)n1C1CC1	?	2.4µM*	3.2µM*	2.2µM*	nt
Fc1ccc2nc(Nc3nc4c(F)cc(F)cc4s3)sc2c1	1%	8.5µM*	22%	?	nt
O=C(Nc1nnc(C2CC2)s1)C1COc2ccccc2O1 (stereo not given)	4.1µM*	11µM*	0.89µM*	2.8µM*	5.6µM*
O=C1CCc2cc(NS(=O)(=O)c3ccc(F)cc3)cc3c2N1CC3	?	2%	-1%	-3%	nt
Cc1c(C(=O)Nc2nccs2)oc2ccc(F)cc12	14%	?	1.6µM*	3.5µM*	nt
CCn1cc(/C=N/NC(=O)c2ccc3c(c2)OCO3)cn1	2%	?	11%	0%	7%
CC1(C)CC(NC(=O)c2sc3cc(Cl)ccc3c2Cl)CC(C)(C)N1	7%	0%	-6%	-5%	-30%
C/C(=N\Nc1cc(Cl)nc(C)n1)c1ccccc1	9%	9.5µM*	?	?	31%
COc1ccc(OC)c(/C=C/c2ccc3cccc(O)c3n2)c1	?	13µM*	6%	11%	nt
CSc1ccc(/C=C/C(=O)c2c(O)cc(C)oc2=O)cc1	21%	4.3µM*	?	19%	nt
O=C(OCc1nnc(-c2ccccc2)o1)c1ccco1	5%	24µM*	1%	5%	-11%
O=[N+]([O-])c1cccc(-c2noc(-c3cccs3)n2)c1	15µM*	2.7µM*	2.5µM*	3.5µM*	nt
COCCNC(=S)NNC(=O)c1cc(C2CC2)nc2ccccc12	1%	12µM*	-8%	-7%	nt
Cc1ccc(NC(=S)c2ccc(N(C)C)cc2)cc1	3.7µM*	1.7µM*	1.3µM*	0.89µM*	4.5µM*
O=S(=O)(NC1CCCCC1)c1ccc(Cl)s1	-2%	10%	0%	1%	29%
CCCn1c(C)cc(/C=C(\C#N)C(=O)OCC(=O)NC(=O)NCC)c1C	3%	12µM*	-7%	0%	6%
SMILES	ELG1 genotox	FLuc counter	Rab9 promoter act	NPC1 prom act	SMN2 splice up
O=C(Nc1ccc(NC(=O)c2ccco2)cc1)c1ccco1	16%	1%	5%	7%	nt
COc1cc(SC)ccc1C(=O)Nc1cccc(C)n1	?	3.4µM*	2µM*	?	11µM*
Cc1cc(-c2nc(-c3ccc(C(C)(C)C)cc3)no2)no1	?	3µM*	0.56µM*	1µM*	nt
O=C(Nc1ccc(C(=O)N2CCN(c3ccccc3)CC2)cc1)c1nsc2ccccc12	nt	5.4µM*	nt	nt	nt
Cc1ccc(C)c(C(=O)N(C)CC(=O)Nc2ccccc2C(F)(F)F)c1	-17%	1%	-10%	0%	-55%
O=C(Nc1cccc(O)c1)c1cc(-c2ccccc2F)no1	nt	1%	nt	nt	nt
CCC(CC)C(=O)Nc1cccc(/C(C)=N\NC(=O)c2ccc(C)s2)c1	0%	?	8%	-3%	28%
O=C(CCc1ccccc1)Nc1ccc2ccccc2n1	?	6.7µM*	1.1µM*	3.2µM*	13µM*
Nc1nc(-c2cc(O)ccc2[N+](=O)[O-])cc(-c2ccccc2)c1[N+](=O)[O-]	?	3%	0%	-5%	nt
O=Cc1ccc(-c2nc3ccccc3s2)o1	?	11µM*	?	27%	11µM*
Cc1ccc(N2C(=O)C3C4C=CC(CNC(=S)N5CCN(c6ccccc6)CC5)(O4)C3C2=O)cc1 (stereo not given)	2%	-2%	-1%	-3%	-52%
CCC(C(=O)NCCc1ccc(OC)cc1OC)n1nc(C)n2c(cc3occc32)c1=O (stereo not given)	0%	3%	0%	2%	nt
COc1cc2cc(C(=O)Nc3ccccc3)c(N)nc2cc1OC	0%	12µM*	-1%	2%	-7%
O=C(N/N=C/c1cccs1)c1cccc(NC(=O)c2ccccc2Cl)c1	1%	24µM*	8%	10%	1%
COc1ccc(-c2nc(CSCC(=O)NCc3ccco3)c(C)o2)cc1	-2%	17µM*	-7%	1%	-41%
O=C(COC(=O)CN1C(=O)C(=O)c2ccccc21)OCN1C(=O)c2ccccc2C1=O	0%	3%	4%	1%	-15%
COc1cccc(CNC(=O)Cn2c(=O)n3nc(-c4cccc(C)c4)nc3c3ccccc32)c1	nt	-2%	nt	nt	nt
O=C(CC1CS(=O)(=O)CC1CC(=O)Nc1ccc2c(c1)OCCO2)Nc1ccc2c(c1)OCCO2 (stereo not given)	?	17µM*	7%	12%	nt
COc1ccc(Cl)cc1NC(=O)CCS(=O)(=O)c1nc(-c2cccs2)cc(C(F)(F)F)n1	nt	-10%	nt	nt	7%
CCc1nnc(NC(=O)c2ccc(Cl)nc2)s1	?	13µM*	?	26%	26%
N#C/C(=C\c1ccc(OC(=O)c2ccc(Br)s2)cc1)c1nc2ccccc2[nH]1	18%	-4%	?	?	13µM*
O=C(NC1CCCCC1)c1cc2nc(-c3ccco3)cc(C(F)(F)F)n2n1	-7%	-2%	-3%	-7%	-8%
O=C(COc1ccccc1-c1nnc(-c2ccccc2)o1)Nc1ccc(Br)cc1F	nt	4.8µM*	nt	nt	nt
Cc1ccc(/C=C(\NC(=O)c2ccccc2)C(=O)N2CCCCC2)cc1	-4%	2%	-3%	-5%	nt
Cc1ccc(NC(=S)NC2CCSc3ccccc32)cc1 (stereo not given)	-1%	-10%	-2%	8%	nt
COC(=O)c1sccc1NC(=S)Nc1cc(C)ccc1OC	5%	-1%	0%	-1%	-12%
O=C(CNC(=O)c1sc2ccccc2c1Cl)OCc1ccccc1	4%	-15%	-2%	-3%	nt
O=C(NCCc1csc(-c2cccnc2)n1)c1cccc(Cl)c1	-5%	?	-4%	-3%	nt
